This passage reports GI50 results from ChEMBL document CHEMBL1201862, “PubChem BioAssay data set” (2004).

Hit rate of the full screen: of about 54,000 sequences, about 4,000 (7.4%) were called active. No stated cut-off is given here; in the data, active = GI50 up to about 1.1 µM and inactive = higher. These entries were drawn from the full list. Results with a measured potency or affinity are listed apart.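 48-hour exposure; five concentrations; linearly interpolated endpoints. GI50 marks 50% less growth.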

This assay deals with SNB-75. Kind of assay: NCI tumour cell line growth inhibition, 48 h.
For the substance “[Bis(aminomethyl)pentamethylenesilane]tetrachloropaltinum(IV), CHEMBL2146204”, the GI50 came out at 2.64 µM.
“[Bis(aminomethyl)diethylsilane]tetrachloroplatinum(IV), CHEMBL2146203” returned a GI50 of 3.8 µM.
Regarding CISPLATIN, CHEMBL11359, the GI50 turned out to be 2.84 µM.
“mu-(1,7-nanodiamine-N,N')bis-(cis-aminedichloroplatimum (II)), CHEMBL2146215” yielded a GI50 of 12.4 µM.
In turn, “cis-Bis[[(trimethylsilyl)methyl]amino]tetrachloroplatinum(IV), CHEMBL2146191” registered a GI50 of 15 µM.
“[Bis(aminomethyl)ethylmethylsilane]tetrachloroplatinum(IV), CHEMBL2146192” had a GI50 of 3.53 µM.
In the case of “[Bis(aminomethyl)dimethylsilane]tetrachloroplatinum(IV), CHEMBL2146190”, the GI50 amounted to 11.5 µM.
Regarding “[Bis(aminomethyl)pentamethylenesilane]dichloropaltinum(II), CHEMBL2146202”, the GI50 amounted to 2.9 µM.
In turn, “[Bis(aminomethyl)tetramethylenesilane]dichloropaltinum(II), CHEMBL2146205” displayed a GI50 of 29.5 µM.
With “[Bis(aminomethyl)dimethylsilane]dichloroplatinum (II), CHEMBL2146201”, the GI50 was 9.23 µM.
The substance “[Bis(aminomethyl)tetramethylenesilane]tetrachloropaltinum(IV), CHEMBL2146189” yielded a GI50 of 5.7 µM.
